Outcome and AC50 data for eleven compounds are collected here from PubChem BioAssay (EPA / NIEHS).

Where “and” joins values, the source holds several entries; their conditions need not be identical. Equal entries are not always repeated. Inconclusive results are not listed. A structure can be active in one record and inactive in another. Calls of active or inactive are those of the source. How the source made its calls, unless noted: active means hit-call score of the fitted dose curve at least 0.9, where 1 is the maximum; inconclusive means response in the unintended direction; inactive means score below 0.9.

One assay concerns the target PGR (gene 5241) (UniProt P06401). In words: NVS_NR_hPR: NovaScreen (NVS) Nuclear Receptor Binding Assay for human Progestron Receptor (PR) (AID 2283360).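 Further: active means loss of bound radioligand signal versus DMSO baseline.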 The method, boiled down: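 T47D-derived receptor preparation, cell-free, with tritiated or iodinated radioligand displacement measured by scintillation 18 h post-dosing. Single 25 uM duplicate screen, then concentration series; signal loss relative to DMSO.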

Assay [1] concerns the target mouse Estrogen Receptor alpha (Era), Esr1 (gene 13982) (UniProt P19785). In words: NVS_NR_mERa: NovaScreen (NVS) Nuclear Receptor Binding Assay for mouse Estrogen Receptor alpha (Era) (AID 2283378).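 Further: hit means loss of bound radioligand signal relative to DMSO.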 An outline of the steps: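 Filter scintillation counts of bound radioligand, measured 18 h post-dose, gave the readout; decreased signal relative to DMSO controls indicated displacement from mouse Era. Primary screen ran in duplicate at 25 uM; active chemicals were retested across concentrations.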

Assay [2] deals with Estrogen receptor beta (Homo sapiens) (UniProt Q92731). In words: OT_ER_ERbERb_1440: Odyssey Thera (OT) 24-hour HEK293T Protein-Complementation Assay for Estrogen Receptor-beta/-beta Homodimer (AID 2283380).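 Further: fluorescence gain from ER beta LBD homodimer complementation read by laser scanning cytometry; scored as signal increase over DMSO baseline for both agonists and antagonists.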 An outline of the steps:
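Fluorescence increase, nuclear for agonists or whole-cell for antagonists, relative to DMSO vehicle, quantified by laser scanning cytometer after fixation and Draq5 staining. Readout from 24 h treatment of HEK293T cells carrying complementation-paired ER beta LBD (aa 310-547).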

For assay [3], the target named is Estrogen receptor (Homo sapiens) (UniProt P03372). The assay can be described thus: OT_ERa_GFPERaERE_0480: Odyssey Thera (OT) 8-hour HeLa Transcription Induction Assay for Estrogen Receptor (AID 2283381; active means hit-call score of the fitted dose curve at least 0.9, where 1 is the maximum; inactive means score below 0.9). An outline of the steps: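 Fluorescent reporter signal, imaged by microscopy and scored with image-analysis algorithms, was taken 8 h after chemical dosing of HeLa cells; activity was fitted upward relative to DMSO.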

For assay [4] the target is unchanged. In words: OT_ERa_GFPERaERE_0120: Odyssey Thera (OT) 2-hour HeLa Transcription Induction Assay for Estrogen Receptor (AID 2283382). An outline of the steps:
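HeLa, 384-well, 2 h chemical exposure; GFP reporter induction (ERE), fluorescence microscopy; high content image analysis; positive fitting direction vs DMSO.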

In assay [5] the target is Bile acid receptor (Homo sapiens) (UniProt Q96RI1). In words: OT_FXR_FXRSRC1_0480: Odyssey Thera (OT) 8-hour HEK293T Protein-Complementation Assay for Farnesoid X receptor/SRC-1 Co-activator (AID 2283383). The method, boiled down: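 Human kidney HEK293T cells carried FXR/SRC-1 fragment-complementation constructs. Compounds were added and incubated 8 h. Reporter reassembly upon receptor–co-activator interaction was then quantified by fluorescence, with curves fitted in the positive direction relative to DMSO.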

For assay [6], the target named is human Peroxisome Proliferator-activated Receptor alpha (PPARa), PPARA (gene 5465) (UniProt Q07869). The assay can be described thus: NVS_NR_hPPARa: NovaScreen (NVS) Nuclear Receptor Binding Assay for human Peroxisome Proliferator-activated Receptor alpha (PPARa) (AID 2283359).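 Further: activity means loss of TR-FRET signal versus DMSO baseline.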 An outline of the steps: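 Chemicals were first screened in duplicate at 25 uM, and active ones were retested across concentration series. Binding was monitored by TR-FRET one hour after dosing, with decreased signal against DMSO counted as activity.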

Assay [7] deals with rat Androgen Receptor (AR), Ar (gene 24208) (UniProt P15207). The assay can be described thus: NVS_NR_rAR: NovaScreen (NVS) Nuclear Receptor Binding Assay for rat Androgen Receptor (AR) (AID 2283366). The method, boiled down: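 Cell-free radioligand binding on extracts of prostate from testosterone-pretreated rats, read by filter-based scintillation counting 18 h after dosing. Loss of bound signal fitted positively versus DMSO; primary screen in duplicate at 25 uM, actives followed up in concentration series.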

The target in assay [8] is rat Serotonin Transporter (SERT), Slc6a4 (gene 25553) (UniProt P31652). The assay can be described thus: NVS_TR_rSERT: NovaScreen (NVS) Transporter Assay for rat Serotonin Transporter (SERT) (AID 2283375). The method, boiled down:
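Radioligand displacement, filter scintillation readout; rat forebrain membrane prep, 1 h post-dose. Single-conc 25 uM duplicate screen, then concentration-response on actives. Loss of signal vs DMSO baseline.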

The target of assay [9] is Retinoic acid receptor alpha (Homo sapiens) (UniProt P10276). The assay can be described thus: NVS_NR_hRARa_Agonist: NovaScreen (NVS) Nuclear Receptor Binding Assay for human Retinoic Acid Alpha Receptor Agonism (RAR) (AID 2283361). The method, boiled down:
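Readout is time-resolved fluorescence resonance energy transfer after a 2 h exposure of cell-free extracted receptor protein. Initial testing used 25 uM in duplicate, with concentration-response follow-up for active chemicals.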

In assay [10] the target is Glucocorticoid receptor (Homo sapiens) (UniProt P04150). The assay can be described thus: NVS_NR_hGR: NovaScreen (NVS) Nuclear Receptor Binding Assay for human Glucocorticoid Receptor (GR) (AID 2283363).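 On AC50: activity is loss of specific radioligand binding signal relative to DMSO.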 An outline of the steps: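 Competitive displacement of a labelled ligand was measured on cell-free receptor preparations after 16 h exposure. Initial testing used 25 uM in duplicate with plate controls; confirmed actives went into concentration series.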

The target in assay [11] is Nuclear receptor subfamily 1 group I member 2 (Homo sapiens) (UniProt O75469). In words: NVS_NR_hPXR: NovaScreen (NVS) Nuclear Receptor Binding Assay for human Pregnane X Receptor (PXR) (AID 2283365).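 Further: a drop in FRET signal versus DMSO baseline means the compound binds.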 An outline of the steps:
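TR-FRET signal read at 2 h in a cell-free human PXR binding format. DMSO served as negative control and baseline; activity scored as signal loss. Single-concentration duplicate screen (25 uM), then concentration-response follow-up.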

Assay [12] deals with guinea pig Dopamine Transporter (DAT), gene 100714898. In words: NVS_TR_gDAT: NovaScreen (NVS) Transporter Assay for guinea pig Dopamine Transporter (DAT) (AID 2283369).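 Further: active compounds lower bound radioligand signal relative to DMSO.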 An outline of the steps:
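Cell-free striatal membrane prep (guinea pig), 2 h exposure, filtration + scintillation readout of radioligand binding. Single-point 25 uM duplicate; actives rerun singleton, top conc 50 uM.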

Assay [13] addresses human Dopamine Transporter (DAT), SLC6A3 (gene 6531) (UniProt Q01959). In words: NVS_TR_hDAT: NovaScreen (NVS) Transporter Assay for human Dopamine Transporter (DAT) (AID 2283374).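 Further: activity means loss of bound radioligand signal relative to DMSO.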 An outline of the steps: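 Test chemicals were first screened in duplicate at 25 uM, with actives retested as concentration series. Displacement of a specific radioligand from cell-free human dopamine transporter was measured after 1 h by filtration and scintillation counting.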

The target of assay [14] is human Norepinephrine Transporter (NET), SLC6A2 (gene 6530) (UniProt P23975). In words: NVS_TR_hNET: NovaScreen (NVS) Transporter Assay for human Norepinephrine Transporter (NET) (AID 2283377).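 Further: cell-free membrane protein extracted from CHO cells expressing human NET.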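 On AC50: displacement of radioligand from human NET seen as loss of scintillation signal.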 An outline of the steps:
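Scintillation counts of filter-retained radioligand served as the readout, taken 1 h post-dosing in a cell-free CHO-derived system. Test chemicals ran first at 25 uM in duplicate; confirmed hits were retested across concentrations.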

The target in assay [15] is Peroxisome proliferator-activated receptor gamma (Homo sapiens) (UniProt P37231). In words: NVS_NR_hPPARg: NovaScreen (NVS) Nuclear Receptor Binding Assay for human Peroxisome Proliferator-activated Receptor gamma (PPARg) (AID 2283370). An outline of the steps:
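FP read-out, 2 h post-dose, cell-free extracted receptor protein. Signal loss vs DMSO negative control = binding activity. Single-conc duplicate HTS at 25 uM; concentration-response follow-up for actives.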

For assay [16], the target named is human Adenosine Transporter (Adot), SLC29A1 (gene 2030) (UniProt Q99808). In words: NVS_TR_hAdoT: NovaScreen (NVS) Transporter Assay for human Adenosine Transporter (Adot) (AID 2283368). The method, boiled down:
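U937-derived membranes, cell-free radioligand binding, filter scintillation 1 h after dosing. 25 uM duplicate screen; hits (e.g. 30% inhibition) run in concentration-response up to 50 uM; loss of signal versus DMSO.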

Sequence of human Dopamine Transporter (DAT), SLC6A3 (gene 6531) (Q01959 whole entry, looked up): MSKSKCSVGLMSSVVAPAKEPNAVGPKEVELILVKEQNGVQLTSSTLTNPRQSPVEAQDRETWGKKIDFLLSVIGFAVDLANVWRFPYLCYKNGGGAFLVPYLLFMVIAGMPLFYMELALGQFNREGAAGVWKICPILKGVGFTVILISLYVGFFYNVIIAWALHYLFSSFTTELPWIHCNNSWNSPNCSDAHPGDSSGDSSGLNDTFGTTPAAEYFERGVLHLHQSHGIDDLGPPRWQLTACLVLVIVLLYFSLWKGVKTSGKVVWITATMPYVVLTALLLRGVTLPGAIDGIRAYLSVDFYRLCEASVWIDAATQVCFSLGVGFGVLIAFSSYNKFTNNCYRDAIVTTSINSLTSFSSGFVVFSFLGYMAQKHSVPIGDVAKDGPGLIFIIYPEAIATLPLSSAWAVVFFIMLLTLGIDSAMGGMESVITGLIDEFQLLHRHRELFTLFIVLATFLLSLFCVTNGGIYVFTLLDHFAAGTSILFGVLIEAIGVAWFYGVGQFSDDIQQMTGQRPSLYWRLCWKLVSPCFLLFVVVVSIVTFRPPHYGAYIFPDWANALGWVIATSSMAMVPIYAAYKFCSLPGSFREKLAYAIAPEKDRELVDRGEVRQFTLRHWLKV
Sequence of Peroxisome proliferator-activated receptor gamma (Homo sapiens) (P37231 whole entry, looked up): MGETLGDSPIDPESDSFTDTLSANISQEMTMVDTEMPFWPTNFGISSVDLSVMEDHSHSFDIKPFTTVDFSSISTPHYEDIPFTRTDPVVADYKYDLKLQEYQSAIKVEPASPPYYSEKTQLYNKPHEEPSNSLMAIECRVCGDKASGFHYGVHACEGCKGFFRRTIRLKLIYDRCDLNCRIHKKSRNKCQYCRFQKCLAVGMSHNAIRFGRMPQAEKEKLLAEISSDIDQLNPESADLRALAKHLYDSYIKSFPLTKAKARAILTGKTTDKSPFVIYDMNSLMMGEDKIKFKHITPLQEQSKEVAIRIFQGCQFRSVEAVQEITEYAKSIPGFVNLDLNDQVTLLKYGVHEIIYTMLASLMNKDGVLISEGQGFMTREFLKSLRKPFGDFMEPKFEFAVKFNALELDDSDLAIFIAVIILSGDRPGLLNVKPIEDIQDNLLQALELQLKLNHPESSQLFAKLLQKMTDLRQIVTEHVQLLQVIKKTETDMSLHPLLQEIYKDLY
Sequence of Retinoic acid receptor alpha (Homo sapiens) (P10276 whole entry, looked up): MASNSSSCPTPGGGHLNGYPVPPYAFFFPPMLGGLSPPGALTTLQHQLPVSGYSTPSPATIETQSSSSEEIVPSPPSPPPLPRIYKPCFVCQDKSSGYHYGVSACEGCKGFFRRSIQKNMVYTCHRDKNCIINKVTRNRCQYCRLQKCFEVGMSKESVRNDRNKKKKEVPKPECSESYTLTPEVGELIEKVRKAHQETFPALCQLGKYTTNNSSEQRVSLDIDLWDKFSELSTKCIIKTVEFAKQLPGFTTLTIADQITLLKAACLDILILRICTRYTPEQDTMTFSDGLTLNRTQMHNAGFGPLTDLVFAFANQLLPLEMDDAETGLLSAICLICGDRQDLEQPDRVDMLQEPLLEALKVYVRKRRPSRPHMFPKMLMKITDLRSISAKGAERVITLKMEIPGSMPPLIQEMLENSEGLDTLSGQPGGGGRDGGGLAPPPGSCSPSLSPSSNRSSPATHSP
Sequence of rat Androgen Receptor (AR), Ar (gene 24208) (P15207 whole entry, looked up): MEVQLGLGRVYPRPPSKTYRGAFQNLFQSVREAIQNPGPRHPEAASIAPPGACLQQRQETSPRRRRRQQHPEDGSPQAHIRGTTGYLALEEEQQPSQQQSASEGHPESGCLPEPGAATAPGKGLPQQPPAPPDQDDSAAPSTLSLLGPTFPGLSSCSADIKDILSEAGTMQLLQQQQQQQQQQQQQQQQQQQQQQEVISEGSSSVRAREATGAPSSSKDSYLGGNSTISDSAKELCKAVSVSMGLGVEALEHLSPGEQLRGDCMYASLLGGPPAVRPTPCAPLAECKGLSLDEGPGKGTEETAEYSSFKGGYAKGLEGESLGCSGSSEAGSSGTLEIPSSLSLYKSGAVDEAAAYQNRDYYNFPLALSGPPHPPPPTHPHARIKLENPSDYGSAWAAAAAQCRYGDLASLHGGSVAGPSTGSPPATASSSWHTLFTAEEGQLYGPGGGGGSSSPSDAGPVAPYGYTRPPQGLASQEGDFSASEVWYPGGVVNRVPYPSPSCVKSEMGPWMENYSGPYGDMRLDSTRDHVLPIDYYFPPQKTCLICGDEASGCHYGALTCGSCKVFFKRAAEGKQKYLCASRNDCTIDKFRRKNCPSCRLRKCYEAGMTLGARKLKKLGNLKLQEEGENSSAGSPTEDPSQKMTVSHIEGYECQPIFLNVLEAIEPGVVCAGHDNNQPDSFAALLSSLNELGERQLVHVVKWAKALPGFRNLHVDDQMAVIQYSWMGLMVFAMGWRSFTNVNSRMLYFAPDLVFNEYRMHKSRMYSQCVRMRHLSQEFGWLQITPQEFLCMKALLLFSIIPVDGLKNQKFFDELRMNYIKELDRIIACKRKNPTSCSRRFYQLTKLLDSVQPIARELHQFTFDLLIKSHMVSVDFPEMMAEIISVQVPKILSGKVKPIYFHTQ
Sequence of Nuclear receptor subfamily 1 group I member 2 (Homo sapiens) (O75469 whole entry, looked up): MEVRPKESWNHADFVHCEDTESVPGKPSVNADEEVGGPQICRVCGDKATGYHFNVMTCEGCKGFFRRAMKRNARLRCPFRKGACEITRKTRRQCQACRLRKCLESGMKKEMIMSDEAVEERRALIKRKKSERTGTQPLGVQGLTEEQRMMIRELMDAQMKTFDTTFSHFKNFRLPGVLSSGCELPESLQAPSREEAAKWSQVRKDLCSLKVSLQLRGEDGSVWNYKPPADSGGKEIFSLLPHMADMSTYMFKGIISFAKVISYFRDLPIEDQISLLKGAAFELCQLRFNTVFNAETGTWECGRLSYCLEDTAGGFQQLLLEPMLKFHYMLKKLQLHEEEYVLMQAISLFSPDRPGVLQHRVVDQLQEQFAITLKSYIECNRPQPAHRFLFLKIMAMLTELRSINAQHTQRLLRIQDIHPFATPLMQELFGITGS
Sequence of Estrogen receptor beta (Homo sapiens) (Q92731 whole entry, looked up, the tested form may be a part): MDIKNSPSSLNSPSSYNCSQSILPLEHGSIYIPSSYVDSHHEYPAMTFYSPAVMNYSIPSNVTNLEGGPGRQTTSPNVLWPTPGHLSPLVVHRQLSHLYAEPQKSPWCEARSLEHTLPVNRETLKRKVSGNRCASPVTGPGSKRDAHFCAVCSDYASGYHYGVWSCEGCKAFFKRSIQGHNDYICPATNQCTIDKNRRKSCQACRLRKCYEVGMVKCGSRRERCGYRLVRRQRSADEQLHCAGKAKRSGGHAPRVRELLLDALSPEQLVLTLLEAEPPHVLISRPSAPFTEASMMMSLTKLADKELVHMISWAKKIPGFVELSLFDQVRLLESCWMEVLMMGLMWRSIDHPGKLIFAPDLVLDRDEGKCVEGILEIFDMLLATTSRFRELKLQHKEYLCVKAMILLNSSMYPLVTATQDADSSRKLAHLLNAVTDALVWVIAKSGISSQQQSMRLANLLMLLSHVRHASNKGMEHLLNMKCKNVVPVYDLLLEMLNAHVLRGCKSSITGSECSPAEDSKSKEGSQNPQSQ
Sequence of mouse Estrogen Receptor alpha (Era), Esr1 (gene 13982) (P19785 whole entry, looked up): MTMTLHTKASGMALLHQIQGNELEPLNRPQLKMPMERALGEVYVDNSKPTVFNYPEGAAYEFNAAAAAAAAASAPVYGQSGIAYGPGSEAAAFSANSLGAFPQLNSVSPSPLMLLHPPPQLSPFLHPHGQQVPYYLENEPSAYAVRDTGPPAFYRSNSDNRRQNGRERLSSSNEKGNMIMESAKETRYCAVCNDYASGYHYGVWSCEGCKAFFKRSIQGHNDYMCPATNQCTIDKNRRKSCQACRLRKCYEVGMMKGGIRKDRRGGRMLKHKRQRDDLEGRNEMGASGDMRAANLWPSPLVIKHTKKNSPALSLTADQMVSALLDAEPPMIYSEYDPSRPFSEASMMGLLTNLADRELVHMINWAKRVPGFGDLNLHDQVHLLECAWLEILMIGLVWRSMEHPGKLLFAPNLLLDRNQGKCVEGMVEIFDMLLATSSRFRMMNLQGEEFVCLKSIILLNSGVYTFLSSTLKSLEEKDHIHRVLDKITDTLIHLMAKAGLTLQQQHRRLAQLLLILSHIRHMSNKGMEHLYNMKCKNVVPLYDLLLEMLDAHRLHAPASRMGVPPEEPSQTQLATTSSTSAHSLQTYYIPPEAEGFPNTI
Sequence of human Peroxisome Proliferator-activated Receptor alpha (PPARa), PPARA (gene 5465) (Q07869 whole entry, looked up): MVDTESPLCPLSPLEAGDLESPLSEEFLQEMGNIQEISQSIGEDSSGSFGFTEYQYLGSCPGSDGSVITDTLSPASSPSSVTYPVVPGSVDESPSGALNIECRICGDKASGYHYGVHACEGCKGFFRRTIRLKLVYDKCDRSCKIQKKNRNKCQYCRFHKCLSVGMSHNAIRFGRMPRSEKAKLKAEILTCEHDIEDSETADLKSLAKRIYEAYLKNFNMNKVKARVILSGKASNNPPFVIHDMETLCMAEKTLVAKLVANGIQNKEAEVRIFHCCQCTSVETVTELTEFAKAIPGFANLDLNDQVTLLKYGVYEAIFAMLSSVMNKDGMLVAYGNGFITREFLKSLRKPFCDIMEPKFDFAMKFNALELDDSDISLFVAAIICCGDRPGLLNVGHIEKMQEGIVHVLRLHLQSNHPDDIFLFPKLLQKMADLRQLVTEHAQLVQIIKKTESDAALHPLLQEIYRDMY
Sequence of Bile acid receptor (Homo sapiens) (Q96RI1 whole entry, looked up, the tested form may be a part): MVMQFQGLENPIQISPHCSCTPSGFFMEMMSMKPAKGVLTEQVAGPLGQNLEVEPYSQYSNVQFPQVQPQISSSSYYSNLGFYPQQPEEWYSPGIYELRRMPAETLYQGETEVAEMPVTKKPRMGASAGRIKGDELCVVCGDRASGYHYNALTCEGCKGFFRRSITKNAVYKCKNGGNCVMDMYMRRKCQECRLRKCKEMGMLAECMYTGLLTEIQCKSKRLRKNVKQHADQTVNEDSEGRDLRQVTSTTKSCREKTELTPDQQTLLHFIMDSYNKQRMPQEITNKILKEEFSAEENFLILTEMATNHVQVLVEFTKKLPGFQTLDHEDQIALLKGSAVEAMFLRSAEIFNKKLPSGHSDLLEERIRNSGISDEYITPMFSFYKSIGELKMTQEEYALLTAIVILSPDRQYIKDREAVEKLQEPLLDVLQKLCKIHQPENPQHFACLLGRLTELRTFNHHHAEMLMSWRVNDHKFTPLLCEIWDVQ

`CC(C)(C)c1cc(/C=C2\SC(N)=NC2=O)cc(C(C)(C)C)c1O`: the outcome (in the assay with PGR (gene 5241); in assay [1]; in assay [2]; in [3]; in assay [4]) was inactive.
One may read the AC50 as the concentration giving half of the maximal activity seen. On to `Cc1ncc(CO)c(CO)c1O`, for which the AC50 with PGR (gene 5241) is 16.9 µM (active). Also, in assay [5], the result was inactive.
With `C[C@]12CC[C@@H]3c4ccc(O)cc4CC[C@H]3[C@@H]1CCC2=O`, the compound was classed as inactive in assay [6], in [7], in assay [1] and in [5]. Besides, the figures for the half-maximal activity concentration (AC50) (with PGR (gene 5241); in assay [8]; in [1]) were 0.159 µM (active), 4.96 µM (active) and 7.03 nM (active) [middle of 4 runs], respectively.
Regarding `CCN(CC)C(=O)c1cc(S(=O)(=O)Cc2ccccc2)c(N2CCC(c3ccccc3)CC2)cc1N(CC)CCN(C)C`, the result in assay [9], in assay [2] and in [3] was inactive. The AC50 in assay [10] is 14.2 µM (active); in [11] it was 15.4 µM (active); in [12] it was 6.53 µM (active); in [13], 5.63 µM (active); in [14], 10.4 µM (active); in [1], 2.54 µM (active). Moreover, the AC50 in [4] is 19 µM (active); in assay [5], 4.46 µM (active).
For `CCCCCCCCCC(=O)O`, the compound was called inactive in [6] and in [13].
Consider `C[C@]12CC[C@@H]3c4ccc(O)cc4CC[C@H]3[C@@H]1CC[C@H]2O`, for which the result in assay [6], in assay [10], in assay [11] and in assay [15] was inactive. The concentration at half-maximal activity (AC50) in [10] was 374 nM (active) and 448 nM (active) and 261 nM (active); in assay [12], 0.231 µM (active); in [13], 0.252 µM (active).
On to `CCN(Cc1cccnc1)C(=O)c1cccc(Cl)c1[C@]1(C)C(=O)N(Cc2ccc(OC)cc2OC)c2ccc(Cl)cc21`, for which the concentration at half-maximal activity (AC50) is 9.73 µM (active) in the assay with PGR (gene 5241), 4.93 µM (active) in assay [10], 1.55 µM (active) in [16] and 0.278 µM (active) in assay [5]. Also, the compound was called inactive in assay [2], in [3] and in [4].
For `O=C(OCCCCCCOC(=O)c1ccccc1)c1ccccc1`, the call in assay [9], in assay [14], in [3] and in [4] was inactive. Moreover, the concentration at half-maximal activity (AC50) in [5] is 50 µM (active).
Take `CCO[Si](CCCNC(N)=O)(OCC)OCC`: the outcome in [9], in assay [2], in assay [3] and in [4] was inactive.
On to `O=c1c(-c2ccc(O)cc2)coc2cc(O)cc(O)c12`, for which the compound was called inactive in assay [9], in assay [11], in assay [7] and in [5]. The concentration at half-maximal activity (AC50) is 39.4 µM (active) in [15]; 12.5 µM (active) and 11.5 µM (active) and 13.4 µM (active) in assay [5].
Regarding `CN1C(=O)CC[C@H]1c1cccnc1`, the call (in the assay with PGR (gene 5241); in assay [2]) was inactive.
